Among all 1,100 compounds or so, about 860 (78%) were called active. Not shown: some 19% with an inconclusive outcome. Calls come from the whole dose curve; as a rule, active = well fitted activation curve with a large enough effect; inconclusive = small, poorly fitted or top-dose-only effect; inactive = flat fitted curve, though single readings scatter. The set was probably picked from earlier hits. This is one part of the list.
Potency is the fitted concentration of half-maximal effect.

The experiment in a line: qHTS of Nrf2 Activators: Hit Validation in Primary Assay. Note: nearly all actives have a fitted effect of over 70% in size. The following applies: Nrf2/ARE reporter cell assay; Potency: activation; series mostly up to 46.1 µM. In outline:
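AREc32 cells stably carrying an ARE-driven firefly luciferase, plated overnight, then exposed 24 h at 37 °C to compounds at several concentrations. ARE activation read as luminescence with Steady-Glo after 30 min at room temperature.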
(In general: qHTS replaces the single test concentration by a dilution series.)
As for `Cc1cc(NC(=O)CC(C)(C)C)nc2c1c(=O)oc1ccccc12`, the Potency is 3.66 µM (active).
Under `O=[N+]([O-])c1cccc2ccc(/C=C/c3ccc(Cl)cc3)nc12` stands 1.16 µM (active).
Under `COc1ccc(S(=O)(=O)N2CCN(C(=O)c3ccc([N+](=O)[O-])o3)CC2)cc1` stands 5.8 µM (active); under `O=c1cc(-c2ccccc2)nc2c(Cl)cc(Cl)cn12`, 3.66 µM (active).
The same measure for `Cc1ncc(N=Nc2ccccc2)c(-c2ccccc2)n1`: 3.66 µM (active).
For `Oc1ccc(Br)cc1-c1cc(-c2ccco2)[nH]n1`, the Potency was 3.66 µM (active).
Consider `CC(C)OC(=O)c1cn(-c2ccccc2)nc1-c1ccco1`, for which the Potency is 6.51 µM (active).
With `N#C/C(=C\C=C\c1ccccc1)C(=O)NCc1cccnc1`, the Potency was 2.31 µM (active).
Under `O=C(COC(=O)/C=C/c1ccco1)Nc1ccc(F)cc1Cl` stands 5.8 µM (active); under `O=C1Nc2ccccc2/C1=C/c1ccccc1Cl`, 2.31 µM (active); under `O=[N+]([O-])c1ccc(/C=C/c2ccc3cccc([N+](=O)[O-])c3n2)cc1`, 0.731 µM (active).
On to `Cc1ccc(C)c(/C=N/Nc2ccccn2)c1`, for which the Potency is 6.51 µM (active).
The same measure for `Cc1ccc(NC(=O)c2cc(=O)c3ccccc3o2)cc1`: 20.6 µM (active).
Under `O=C(COc1cccnc1[N+](=O)[O-])Nc1cccc2ccccc12` stands 16.4 µM (active); under `c1ccc(CSc2nccc(-c3ccco3)n2)cc1`, 20.6 µM (active).
The same measure for `O=c1cc(-c2cccc(Br)c2)oc2cccc(O)c12`: 5.8 µM (active); for `Cc1cc(C)c(C#N)c(OCC(=O)c2ccccc2)n1`: 5.17 µM (active).
With `CCOc1cc(C=O)cc(N=Nc2cccc([N+](=O)[O-])c2)c1O`, the Potency is 16.4 µM (active).
Under `CSc1c(C#N)c(N)nc2sc(C(=O)c3ccccc3)c(N)c12` stands 4.61 µM (active).
On to `Cc1ccc(OCC(=O)Nc2cccc3ccccc23)c([N+](=O)[O-])n1`, for which the Potency was 11.6 µM (active).
The same measure for `O=C(Nc1ccccn1)c1csc2c1CCCC2`: 5.8 µM (active).
The same measure for `COc1ccc(Cl)cc1NC(=O)C1COc2ccccc2O1` (stereo unspecified): 2.91 µM (active); for `Clc1ccc(-c2nnc(-c3cccc4ccccc34)o2)cc1`: 1.84 µM (active).
Turning to `Nc1nc(-c2ccccc2)cc(-c2ccccc2O)n1`, the Potency was 4.11 µM (active).
Take `O=c1c(-c2ccco2)[n+]([O-])c2ccccc2n1OCc1ccccc1`: the Potency is 5.17 µM (active).
Consider `COc1ccccc1C=Cc1ccnc2ccccc12`, for which the Potency is 2.06 µM (active).
Under `c1ccc2c(-c3nc4ncccc4o3)cccc2c1` stands 6.51 µM (active); under `Cc1cc(NC(=O)c2ccccc2)nc2c1c(=O)oc1ccccc12`, 1.46 µM (active); under `COc1cc(/C=N/Nc2ccccn2)cc(OC)c1O`, 5.8 µM (active).
Under `Fc1ccc(-c2nc3c4ccccc4ccn3c2Cc2ccccc2C(F)(F)F)cc1` stands 7.31 µM (active); under `Clc1ccsc1-c1csc(-c2cccnc2)n1`, 2.06 µM (active).
Under `O=C(CCCCCCC(=O)Nc1ccccc1)NO` stands 2.31 µM (active).
For the compound `S=c1[nH]nc(-c2ccco2)n1/N=C/c1ccc(Br)s1`, the Potency is 2.31 µM (active).
For `CN1C2CCC1/C(=C\c1ccccc1)C(=O)/C2=C\c1ccccc1`, the Potency is 2.91 µM (active).
The same measure for `Cc1nn(-c2cccc(C(F)(F)F)c2)c(=O)c2ccccc12`: 3.66 µM (active).
Turning to `Cc1ccc(-c2cc(-c3cccc(F)c3)n[nH]2)c(O)c1`, the Potency is 2.59 µM (active).
Under `O=C(/C=C/c1ccco1)Nc1cccnc1Cl` stands 1.46 µM (active); under `Cc1cccn2c(=O)c(C=NCCO)c(NCc3ccco3)nc12`, 2.59 µM (active); under `Cc1ccc(N=C2NC(=O)S/C2=C\c2ccco2)cc1`, 7.31 µM (active).
The same measure for `O=c1[nH]n(Cc2ccccc2)c(=O)c2ccccc12`: 4.11 µM (active); for `Cc1ccc(C(=O)N/N=C/c2ccc(-c3ccc(Br)cc3[N+](=O)[O-])o2)o1`: 5.8 µM (active); for `COc1cc(Cl)cc(/C=C/c2ccc3cccc(O)c3n2)c1OC`: 2.31 µM (active).
The same measure for `Cc1ccccc1OCC(=O)Nc1ccccc1CO`: 6.51 µM (active).
In the case of `O=C(Nc1ncc2c(n1)-c1ccccc1CC2)c1ccccc1`, the Potency was 5.17 µM (active).
`COC(=O)C(=C/C=C/c1ccco1)C(=O)OC`: the Potency is 9.2 µM (active).
Under `O=c1oc2ccccc2cc1-c1nc(-c2cccs2)cs1` stands 3.66 µM (active).
The same measure for `O=C(/C=C/c1ccccc1Cl)Nc1nc(-c2cccs2)ns1`: 7.31 µM (active); for `Brc1cc2c(cc1/C=N/Nc1nc3ccccc3s1)OCO2`: 2.31 µM (active); for `Cc1noc(C)c1COc1ccccc1C(=O)NNC(=O)c1ccccc1F`: 3.66 µM (active).
As to `Fc1cccc2sc(Nc3nc4ccccc4s3)nc12`, the Potency is 2.31 µM (active).
For `COc1ccc2oc3cc(Cl)ccc3c(=O)c2c1`, the Potency is 9.2 µM (active).
As for `Cc1ccc2cccc(NC(=S)NC(=O)c3ccccc3)c2n1`, the Potency was 4.61 µM (active).
Under `Cc1c(NC(=O)Nc2cccs2)cccc1[N+](=O)[O-]` stands 11.6 µM (active).
Under `O=[N+]([O-])c1ccccc1/C=N/Nc1nccnc1Cl` stands 16.4 µM (active).
Under `Cc1cc(C)c2c(NC(=S)NC(=O)c3ccccc3)nn(C)c2n1` stands 7.31 µM (active); under `c1ccc(N2CC3CCc4ccccc4C3=N2)cc1` (stereo unspecified), 5.8 µM (active); under `CCn1c(SCC(=O)N/N=C/C=C\c2ccco2)nc2ccccc21`, 1.84 µM (active).
Regarding `O=C(/C=C/c1ccco1)Nc1ccccc1N1CCCCC1`, the Potency is 1.16 µM (active).
As for `O=C(Nc1cccc([N+](=O)[O-])c1)c1[nH]ncc1Cl`, the Potency is 5.8 µM (active).
As for `Cn1c(/C(C#N)=C(\O)c2cc(Cl)sc2Cl)nc2ccccc21`, the Potency was 2.31 µM (active).
With `c1ccc(N2CC3COc4ccccc4C3=N2)cc1` (stereo unspecified), the Potency is 2.59 µM (active).
The same measure for `CCCS(=O)(=O)c1nc(S(=O)(=O)c2ccc(C)cc2)c(N2CC(C)OC(C)C2)s1` (stereo unspecified): “inactive”; for `Nc1nonc1N/N=C/c1c(O)ccc2ccccc12`: 6.51 µM (active).
Under `CC1=NC(=O)C(N=Nc2cccc(O)c2)N1c1ccccc1` (stereo unspecified) stands 7.31 µM (active); under `CCn1c(/C=C/c2ccccc2F)nc2ccccc2c1=O`, 2.31 µM (active); under `O=C1S/C(=C\C=C\c2ccco2)C(=O)N1c1ccccc1`, 5.8 µM (active).
Take `COC(=O)c1sccc1NC(=O)c1ccccc1F`: the Potency was 18.4 µM (active).
Under `COc1cccc(NC(=O)c2nn(C)cc2Br)c1` stands 16.4 µM (active); under `Cc1csc2c(=O)sc(NC(=O)c3cccs3)nc12`, 4.11 µM (active); under `Cc1nc(NC(=O)c2ccc(Br)o2)ccc1Br`, 9.2 µM (active).
Under `Cc1ccc(-c2cc(C(F)(F)F)c(C#N)c(SCCC#N)n2)o1` stands 2.59 µM (active).
Under `O=[N+]([O-])c1cccc2ccc(/C=C/c3cccc(Br)c3)nc12` stands 1.84 µM (active); under `CC(=O)Oc1c(-c2ccco2)oc2ccccc2c1=O`, 0.651 µM (active).
As to `O=C(CC(=O)c1ccccn1)c1ccccc1`, the Potency is 3.66 µM (active).
Under `Cn1c(SCC(=O)N/N=C/C=C\c2ccco2)nc2ccccc21` stands 2.59 µM (active).
Turning to `CCNc1nc(NCC)nc(N(C)/N=C/c2ccco2)n1`, the Potency is 2.59 µM (active).
Under `c1ccc(-c2cc3c(ccc4nonc43)nn2)cc1` stands 7.31 µM (active).
The same measure for `O=c1cc(-c2ccccc2)oc2ccc(Cl)cc12`: 3.26 µM (active); for `N/C(=N\OC(=O)c1ccco1)c1cccc(Br)c1`: 20.6 µM (active); for `COC(=O)c1ccc2nc(-c3ccco3)c(Cc3ccccc3)n2c1`: 18.4 µM (active).
Under `CC1(C)C2C/C(=N\O)C(C)(/[N+]([O-])=C/c3cccc([N+](=O)[O-])c3)CC21` (stereo unspecified) stands 20.6 µM (active); under `Cn1c(CC2C(=O)Nc3ccc(Br)cc32)nc2ccccc2c1=O` (stereo unspecified), “inactive”; under `CC1CCc2c(cc(-c3ccccc3)n2-c2ccc(C(=O)NC(C)C)cc2)C1` (stereo unspecified), 23.1 µM (active).
As for `Cc1nc(Nc2ccccc2F)c2oc3ccccc3c2n1`, the Potency was 2.31 µM (active).
With `COC(=O)c1ccccc1NC(=O)COc1ccccc1[N+](=O)[O-]`, the Potency was 2.59 µM (active).
As for `CCc1nc(N)c(C#N)c(-c2ccco2)c1C`, the Potency was 1.64 µM (active).
On to `O=c1nc2c(-c3ccccc3F)n[nH]n2c2ccccc12`, for which the Potency is 2.59 µM (active).
For the compound `Cc1nn2c(-c3ccccc3)nnc2c2ccccc12`, the Potency is 4.11 µM (active).
Under `Cc1cc(C)n2nc(-c3ccc(F)cc3)cc2n1` stands 20.6 µM (active); under `O=C(Nc1ccc(F)cc1)c1nsc(Cl)c1Cl`, 1.64 µM (active); under `CCOc1ncccc1-c1nc(-c2cccs2)no1`, 18.4 µM (active).
The same measure for `O=C1/C(=C\c2ccco2)NC(=S)N1c1ccccc1`: 3.66 µM (active); for `CS(=O)(=O)c1nc(S(=O)(=O)c2ccc(Cl)cc2)c(N2CCOCC2)s1`: 4.11 µM (active); for `Cc1cccc(C)c1OCC(=O)N/N=C/C=C/c1ccco1`: 0.517 µM (active).
The same measure for `S=c1[nH]nc(-c2ccco2)n1/N=C/C(Cl)=C/c1ccccc1`: 23.1 µM (active); for `Cc1ccc(/C=C/C(=O)Nc2ccc([N+](=O)[O-])c(NC(=O)/C=C/c3ccc(C)o3)c2)o1`: 8.2 µM (active); for `COc1ccc(Cl)cc1NC(=O)CCS(=O)(=O)c1cccc2nonc12`: 16.4 µM (active).
With `CCOC(=O)CCn1c(=O)c2cccn2c2cccnc21`, the Potency was 18.4 µM (active).
The same measure for `Cc1cc(O)cc2c1C(=O)/C(=C/c1ccco1)O2`: 1.84 µM (active); for `Cc1csc(NC(=O)/C=C/c2ccco2)n1`: 4.11 µM (active).
For the compound `O=C(CSc1nc2cc(Cl)ccc2s1)c1ccco1`, the Potency is 1.84 µM (active).

The record behind these values is PubChem BioAssay AID651593 (National Center for Advancing Translational Sciences (NCATS), 2012).
